According to PubChem BioAssay (NCATS):
Records with an inconclusive call do not appear. A call without a number means that no potency is given here. The source made the active and inactive calls. The call rests on the fitted dose curve; in most records, active means well fitted inhibition curve with a large enough effect; inconclusive means small, poorly fitted or top-dose-only effect; inactive means no such curve, though single readings can be large or run the other way.

system: Zika virus NS2B-NS3 protease (linked construct); test: Primary screen NINDS Rhodamine qHTS for Zika virus inhibitors (AID 1347160); conditions: purified NS2B-NS3 protease, Rhodamine110 substrate fluorescence; series mostly up to 33.1 µM; further: nearly all actives have a fitted effect of over 55% in size
Method in brief: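 Aprotinin served as in-plate control. Conditions: 25 nM linked NS2B-NS3, pH 8.0 Tris buffer, titrated compounds, 15 min preincubation and 15 min reaction with 1.5 microM Rhod110 substrate at room temperature.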
Potency means the concentration at half of the fitted maximal effect.

| SMILES | Potency |
| --- | --- |
| CC1=CC2=C(C)C(=O)C(C)(O)C(O)C2CO1 (stereo unspecified) | inactive |
| CCCCS(=O)(=O)NC(Cc1ccc(OCCCCC2CCNCC2)cc1)C(=O)O (stereo unspecified) | inactive |
| CC(CC(C)O[C@@H]1O[C@H](CO)[C@@H](O)[C@H](O)[C@H]1O)OC(=O)/C=C/c1ccc(O)cc1 (stereo partly specified) | 12.6 µM (active) |
| C=C(C)C1Cc2c(ccc3c2OCC(c2ccc(O)cc2O)C3)O1 (stereo unspecified) | inactive |
| CC(C)(OC1OC(CO)C(O)C(O)C1O)C1CCC(O)(CO)C2CC(=O)C(C)(O)C2C1 (stereo unspecified) | inactive |
| CC(=O)/C=C/C1(O)C(C)CC(O[C@@H]2O[C@H](CO)[C@@H](O)[C@H](O)[C@H]2O)CC1(C)C (stereo partly specified) | inactive |
| C[C@@H]1O[C@@H](O[C@H]2[C@H](O)[C@@H](O)[C@H](OC(=O)[C@]34CCC(C)(C)C[C@H]3C3=CCC5[C@@]6(C)CC[C@H](O[C@@H]7O[C@H](C(=O)O)[C@@H](O)[C@H](O)[C@H]7O)C(C)(C)C6CC[C@@]5(C)[C@]3(C)CC4)O[C@@H]2CO)[C@H](O)[C@H](O)[C@H]1O (stereo partly specified) | inactive |
| COC(=O)[C@]1(Cc2ccc(O)c(CC=C(C)C)c2)OC(=O)C(O)=C1c1ccc(O)cc1 | inactive |
| Cc1ncc(NC(=O)c2ccc(CN3CCN(C)CC3)c(C(F)(F)F)c2)cc1Nc1nccc(-c2cccnc2)n1 | inactive |
| CC(O)/C=C/C1(O)C(C)C(O)C(O[C@@H]2O[C@H](CO)[C@@H](O)[C@H](O)[C@H]2O)CC1(C)C (stereo partly specified) | inactive |
| CC1(C)CC[C@]2(C(=O)O[C@@H]3O[C@H](CO)[C@@H](O)[C@H](O)[C@H]3O)CC[C@]3(C)C(=CCC4[C@@]5(C)C[C@@H](O)[C@H](O)[C@@](C)(CO)C5[C@H](O)C[C@]43C)C2[C@@H]1O (stereo partly specified) | inactive |
